40 molecules from PubChem BioAssay (NCATS) can be followed below.

SMILES strings stand for the structures. The source made the active and inactive calls. Calls come from the whole dose curve; as a rule, active = well fitted inhibition curve with a large enough effect; inconclusive = small, poorly fitted or top-dose-only effect; inactive = flat fitted curve, though single readings scatter.

DNA polymerase III PolC-type (Bacillus subtilis (strain 168)), sequence (P13267 whole entry, looked up): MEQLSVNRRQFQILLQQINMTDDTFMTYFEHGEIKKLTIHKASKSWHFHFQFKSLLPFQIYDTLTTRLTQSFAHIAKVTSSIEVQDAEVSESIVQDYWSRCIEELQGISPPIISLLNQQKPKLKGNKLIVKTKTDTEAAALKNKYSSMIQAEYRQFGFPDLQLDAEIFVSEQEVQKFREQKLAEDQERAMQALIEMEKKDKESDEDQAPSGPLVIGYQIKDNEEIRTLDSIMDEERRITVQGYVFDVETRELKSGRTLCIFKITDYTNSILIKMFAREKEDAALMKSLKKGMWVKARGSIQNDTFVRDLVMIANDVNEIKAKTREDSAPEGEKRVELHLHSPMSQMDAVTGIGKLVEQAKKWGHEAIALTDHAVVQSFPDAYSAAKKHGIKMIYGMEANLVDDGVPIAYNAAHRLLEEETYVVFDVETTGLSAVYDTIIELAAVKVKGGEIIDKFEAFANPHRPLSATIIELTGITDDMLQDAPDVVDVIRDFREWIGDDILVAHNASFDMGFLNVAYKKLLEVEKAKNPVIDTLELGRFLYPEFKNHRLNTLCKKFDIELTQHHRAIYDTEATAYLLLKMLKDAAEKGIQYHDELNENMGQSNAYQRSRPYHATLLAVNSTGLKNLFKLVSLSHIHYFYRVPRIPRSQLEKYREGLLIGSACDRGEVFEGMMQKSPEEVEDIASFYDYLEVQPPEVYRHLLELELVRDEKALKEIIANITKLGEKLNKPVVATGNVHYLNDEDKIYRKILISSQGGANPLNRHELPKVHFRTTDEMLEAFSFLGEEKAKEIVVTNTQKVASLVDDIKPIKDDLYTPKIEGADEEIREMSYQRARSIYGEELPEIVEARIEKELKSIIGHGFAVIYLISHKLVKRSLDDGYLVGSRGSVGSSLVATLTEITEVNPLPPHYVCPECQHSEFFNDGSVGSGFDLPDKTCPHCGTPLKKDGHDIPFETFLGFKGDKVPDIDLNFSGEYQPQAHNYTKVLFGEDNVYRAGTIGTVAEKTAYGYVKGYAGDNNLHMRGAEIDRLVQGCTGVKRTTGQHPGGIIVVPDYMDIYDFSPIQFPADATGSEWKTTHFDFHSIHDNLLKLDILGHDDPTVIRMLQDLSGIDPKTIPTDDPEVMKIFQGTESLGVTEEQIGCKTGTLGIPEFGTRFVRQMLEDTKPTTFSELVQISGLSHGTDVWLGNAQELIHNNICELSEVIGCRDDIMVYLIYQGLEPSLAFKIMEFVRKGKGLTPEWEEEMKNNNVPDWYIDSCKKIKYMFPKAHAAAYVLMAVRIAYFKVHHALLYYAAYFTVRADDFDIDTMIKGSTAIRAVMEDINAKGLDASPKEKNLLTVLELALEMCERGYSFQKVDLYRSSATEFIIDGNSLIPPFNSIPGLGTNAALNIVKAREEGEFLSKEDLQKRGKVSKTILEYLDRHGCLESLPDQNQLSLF

In this test the target is DNA polymerase III PolC-type (Bacillus subtilis (strain 168)) (UniProt P13267). Put plainly: qHTS Validation Assay for the Inhibitors of DNA Replication in Gram-Positive Bacteria (AID 485295).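 Note: reconstituted holoenzyme with PolC plus beta clamp SSB and primase.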 The following applies: Gram-positive bacterial DNA replication assay; series mostly up to 57.1 µM; activity change, negative = inhibition: at the top concentration. Here is the method:
B Subtilis DNA polymerase III holoenzyme complex was assayed for DNA production by fluorescent detection of the double-stranded DNA product with PicoGreen dye. The holoenzyme complex was reconstituted from the following purified protein components: DNA Polymerase III, beta subunit processivity factor, SSB single-stranded DNA binding protein, and Primase. Single-stranded, circular M13Gori was used as a substrate with dNTPs and NTPs also supplied to the substrate reagent. Compounds from the NCGC collection were incubated with the holoenzyme mixture for […] at room temperature to allow binding to occur, and then the reaction was started by the addition of substrate. After 30 min incubation at room temperature, PicoGreen solution containing EDTA was added to stop the reaction and to visualize the double-stranded DNA produced. Reaction progress was measured in a ViewLux CCD imager in fluorescence intensity mode by using 480 nm excitation and 540 nm emission filter set.
1. Thaw screening compounds.
2. Label assay plates. Prepare pipette tips, reagent reservoirs, buffers and controls.
1. Thaw Enzymes, DNA template, Nucleotides and PicoGreen dye concentrate. Thawed enzymes are stable on ice for ~1
week. Other thawed components are stable indefinitely.
2. Prepare sufficient quantities of Enzyme, Substrate and PicoGreen Quench mixes (according to Table II). For the number of
compound plates being screened.
3. Ensure that the tip wash station reservoirs have clean water and turn on recirculating chiller so that the chilled deck position
1. Load 2 uL of EDTA controls (250 mM, Background, 100 % inhibition) and 2 uL of DMSO controls (Negative control, 0%
inhibition) in the screening plates (flat-bottomed black 384-well polypropylene, Greiner Bio-one).
2. Place Enzyme mix reservoir on the chiller position of the liquid handler deck. Make sure that chiller will maintain
temperature of Enzyme mix at 4degC. Substrate mix and PicoGreen Quench can be stored at room temp.
3. Program liquid handling robotics to dispense 18 uL of Enzyme mix into assay plates. Wash tips.
4. Aspirate and dispense 2 uL of compound from compound plates, mix and Incubate at room temperature for 10 minutes.
5. Aspirate 5 ul of Substrate mix, dispense into assay plates and mix by pipetting. Wash tips.
6. Incubate at room temperature (21 +/- 1 deg C) for 20 minutes.
7. Quench reactions by addition of 25 uL PicoGreen Quench mix and mix by pipetting (using HTS robotics or bulk reagent
dispenser such as a Multidrop or uFill). Keep plates in the dark or stacked until ready to read fluorescence.
8. Read fluorescence intensity of plates on plate reader using "Fluorescein (Ex 485 nm/ Em 535 nm, 0.1s)" setting.
A general note: In qHTS, concentration-response curves come from the screen itself.
For `N=c1c[n+](N2CCOCC2)[n-]o1`, the “activity change, negative = inhibition” value was 2.17% (inactive).

Take `CN(C)CCOC(C)(c1ccccc1)c1ccccn1` (stereo not given): the “activity change, negative = inhibition” value is -4.35% (inactive). Take `CC(CN(C)C)CN1c2ccccc2CCc2ccccc21` (stereo not given): the “activity change, negative = inhibition” value was 3.36% (inactive). With `NC(=O)c1ncn([C@@H]2O[C@H](CO)[C@@H](O)[C@H]2O)n1`, the “activity change, negative = inhibition” value is 3.87% (inactive). Same read-out and setting: as for `COc1ccc(Cl)cc1C(=O)NCCc1ccc(S(=O)(=O)NC(=O)NC2CCCCC2)cc1`, the figure is -3.75% (inactive).

In the case of `CC(C)(C)c1onc(OCP(=O)(O)O)c1CC(N)C(=O)O` (stereo not given), the call was inactive.

For `CC(C)(C)[C@]1(O)CCN2C[C@H]3c4ccccc4CCc4cccc(c43)[C@@H]2C1`, the outcome was inactive. Consider `COC(=O)C1=C(C)NC(C)=C(C(=O)OC)C1c1ccccc1[N+](=O)[O-]`, for which the “activity change, negative = inhibition” value was -1.33% (inactive). As to `Nc1ncnc2c1ncn2[C@@H]1O[C@H](CO)[C@@H](O)[C@H]1O`, the “activity change, negative = inhibition” value is 6.56% (inactive). Turning to `CN(C)CCCN1c2ccccc2Sc2ccc(Cl)cc21`, the “activity change, negative = inhibition” value was -1.08% (inactive). As to `CN1CCN(C2Cc3ccccc3Sc3ccc(Cl)cc32)CC1` (stereo not given), the “activity change, negative = inhibition” value was -8.93% (inactive).

On to `CCN(CC)C(C)CN1c2ccccc2Sc2ccccc21` (stereo not given), for which the “activity change, negative = inhibition” value was -0.961% (inactive).

Take `CN(C)CCCN1c2ccccc2CCc2ccccc21`: the “activity change, negative = inhibition” value was 0.0769% (inactive). The same measure, in the same setting: the figure for `CCN(CC)CCNC(=O)c1cc(Cl)c(N)cc1OC` is 4.99% (inactive). On to `CC1=C(CC(=O)O)c2cc(F)ccc2/C1=C\c1ccc(S(C)=O)cc1` (stereo not given), for which the “activity change, negative = inhibition” value is -1.2% (inactive). Regarding `CC(C)(C(=O)O)c1ccc(C(O)CCCN2CCC(C(O)(c3ccccc3)c3ccccc3)CC2)cc1` (stereo not given), the “activity change, negative = inhibition” value is -5.83% (inactive). `COCCOC(=O)C1=C(C)NC(C)=C(C(=O)OC/C=C/c2ccccc2)C1c1cccc([N+](=O)[O-])c1` (stereo not given): the “activity change, negative = inhibition” value was -8.31% (inactive). As to `CC(C)C(=O)c1c(C(C)C)nn2ccccc12`, the “activity change, negative = inhibition” value is 2.6% (inactive). As to `CNCCCC1c2ccccc2C=Cc2ccccc21`, the “activity change, negative = inhibition” value was 2.65% (inactive). Take `C[C@]12CC[C@@H]3c4ccc(O)cc4CC[C@H]3[C@@H]1CCC2=O`: the “activity change, negative = inhibition” value was -2.65% (inactive).

For `NC(N)=NCCC[C@H](N)C(=O)O`, the “activity change, negative = inhibition” value was -3.67% (inactive). Same read-out and setting: the figure for `CC(CN1c2ccccc2Sc2ccccc21)N(C)C` (stereo not given) is 5.09% (inactive); for `CCN(CC)CCOC(=O)C1(C2CCCCC2)CCCCC1` it is 6.5% (inactive). Consider `C#CCN(C)Cc1ccccc1`, for which the “activity change, negative = inhibition” value was -2.43% (inactive).

On to `CSc1ccc2c(c1)N(CCC1CCCCN1C)c1ccccc1S2` (stereo not given), for which the “activity change, negative = inhibition” value is 2.52% (inactive). Turning to `Cc1cc(N)c2ccccc2[n+]1CCCCCCCCCC[n+]1c(C)cc(N)c2ccccc21`, the “activity change, negative = inhibition” value is -1.76% (inactive).

Consider `OCCN1CCN(CCCN2c3ccccc3Sc3ccc(Cl)cc32)CC1`, for which the “activity change, negative = inhibition” value is -2.43% (inactive).

For the molecule `CCN(CC)CCCC(C)Nc1c2ccc(Cl)cc2nc2ccc(OC)cc12` (stereo not given), the “activity change, negative = inhibition” value is -6.96% (inactive). Regarding `CNCC(O)c1ccc(O)c(O)c1` (stereo not given), the “activity change, negative = inhibition” value is 0.882% (inactive). `CC[C@H]1CN2CCc3cc(OC)c(OC)cc3[C@@H]2C[C@@H]1C[C@H]1NCCc2cc(OC)c(OC)cc21`: the “activity change, negative = inhibition” value was 0.297% (inactive). Regarding `OCc1cc(C(O)CNCCCCCCOCCCCc2ccccc2)ccc1O` (stereo not given), the “activity change, negative = inhibition” value was 0.671% (inactive).

Take `CC1=C(/C=C/C(C)=C/C=C/C(C)=C/C(=O)O)C(C)(C)CCC1`: the “activity change, negative = inhibition” value was -11.2% (inactive).

In the case of `CNCCC(Oc1ccc(C(F)(F)F)cc1)c1ccccc1` (stereo not given), the “activity change, negative = inhibition” value is -7.91% (inactive). The same measure, in the same setting: as for `CCCCCCCCCCCCCCCC(=O)NCCO`, the figure is 9.07% (inactive).

With `CNC(=O)Oc1ccc2c(c1)[C@]1(C)CCN(C)[C@@H]1N2C`, the “activity change, negative = inhibition” value was -0.613% (inactive).

For the molecule `O=C1N=C(O)CN1/N=C/c1ccc(-c2ccc([N+](=O)[O-])cc2)o1`, the “activity change, negative = inhibition” value was -2.27% (inactive). Same read-out and setting: the figure for `CC(=O)OCC(=O)[C@@]1(O)CC[C@H]2[C@@H]3CCC4=CC(=O)CC[C@]4(C)[C@H]3C(=O)C[C@@]21C` is -2.53% (inactive); for `Nc1cc(=O)[nH]c(N)n1` it is -2.3% (inactive); for `CC(C(O)c1ccc(O)cc1)N1CCC(Cc2ccccc2)CC1` (stereo not given) it is -4.98% (inactive). Still for that read-out and setting: as for `CSc1ccc2c(c1)C(N1CCN(C)CC1)Cc1ccccc1S2` (stereo not given), the figure is -1.53% (inactive).
